The whole screen tested about 300,000 compounds, of which about 950 (0.32%) were called active.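 The calls were made as follows: active = mean activation of at least 10% of the iron chelator positive control signal, with at least half of replicates also reaching 10%; inconclusive = mean and replicate majority disagree about reaching 10%; inactive = mean and most replicates under 10%.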 Many of the other results were omitted from the sample, so actives are more common in it than they were.
Assay: hypoxia response element reporter activation – cell-based, U2OS HRE-luciferase, luminescence, primary screen (AID 1910)
Conditions: active compounds read high, screened at 7.5 µM (by protocol), normalized: DMSO 0%, desferrioxamine 100%
With `COc1cccc(NC(=O)CSc2nccn(-c3ccc4c(c3)OCCO4)c2=O)c1` the activation was 0.704% (inactive).
With `CN(Cc1cccnc1)C(=O)c1cc(COc2ccc3ncccc3c2)on1` the activation was 39.7% (active).
For `CCS(=O)(=O)Nc1cc(C(=O)OC)ccc1C(=O)OC`, the activation was -0.124% (inactive).
For `CCc1nnc(NS(=O)(=O)c2ccc(NC(=O)c3cccc(OC(F)(F)C(F)F)c3)cc2)s1`, the activation was -0.386% (inactive).
In the case of `CC(C)CN(CC(C)C)C(=O)CN1c2cccc3cccc(c23)S1(=O)=O`, the activation is reported as -19% (inactive).
For `C/C=C/c1ccc(OCC(=O)OCC(=O)Nc2c(C)nn(-c3ccccc3)c2C)c(OC)c1`, the activation was 0.205% (inactive).
In the case of `Cc1cc(N2CCN(c3ccccc3)CC2)nc(N2CCOCC2)n1`, the activation is reported as -0.818% (inactive).
In the case of `CC(=O)Nc1ccc(S(=O)(=O)N2CCC(NC(=O)c3ccccc3)CC2)cc1`, the activation is reported as -33.2% (inactive).
For `COc1ccc(NC(=O)NCCN2CCN(c3ccc(C)cc3)CC2)c(Cl)c1`, the activation was 2.29% (inactive).
In the case of `COc1ccc(C(CNC(=O)c2cccc(NS(=O)(=O)c3ccc(C)c(F)c3)c2)N2CCCC2)cc1` (stereo not given), the activation is reported as -0.102% (inactive).
For `CC(C)COc1ccc(C(=O)OCC(=O)NCCC2=CCCCC2)cc1`, the activation was 0.818% (inactive).
In the case of `Cc1ccc(SCC(=O)Nc2nncs2)cc1`, the activation is reported as -0.275% (inactive).
In the case of `NS(=O)(=O)c1cc(C(=O)OCC(=O)NNC(=O)c2ccccc2)ccc1Cl`, the activation is reported as 0.0895% (inactive).
In the case of `CCCn1nc(C(=O)NNC(=O)CCOc2ccccc2OCC)c2ccccc2c1=O`, the activation is reported as 0.594% (inactive).
In the case of `CN1CCCC(OC(=O)COc2ccc(Br)cc2)C1` (stereo not given), the activation is reported as -0.189% (inactive).
In the case of `COc1ccc(S(=O)(=O)NCC(c2ccc(C)cc2)N2CCN(C)CC2)cc1OC` (stereo not given), the activation is reported as -0.0703% (inactive).
For `COc1ccccc1CCNS(=O)(=O)c1cc2c3c(c1)C(C)C(=O)N3CCC2` (stereo not given), the activation was 80.8% (active).
In the case of `NC(=O)c1ccsc1NC(=O)COC(=O)Cc1n[nH]c(=O)c2ccccc12`, the activation is reported as 0.145% (inactive).
In the case of `COc1ccccc1NC(=O)C1CCN(C(=O)c2ccc(C(C)(C)C)cc2)CC1`, the activation is reported as 24.7% (active).
In the case of `O=C(Nc1ncccc1O)c1ccc(C(=O)c2ccccc2)cc1`, the activation is reported as 14.2% (active).
With `O=C(CCNC(=O)c1ccc(Br)cc1)NCCCc1ccccc1` the activation was 0.558% (inactive).
In the case of `COc1cc(CNC2CCCC2)c(Br)cc1OCc1ccccc1`, the activation is reported as -0.706% (inactive).
With `Oc1ccc(/C=N/Nc2ccc(C(F)(F)F)cn2)cc1O` the activation was 2.36% (inactive).
With `COc1ccc(-n2c(-c3ccc(OC)c(OC)c3)n[nH]c2=S)cc1` the activation was 1.1% (inactive).
With `CCS(=O)(=O)c1ccc(-c2cccc(NC(=O)c3ccc(Br)o3)c2)nn1` the activation was -0.865% (inactive).
In the case of `COc1cc(-c2nnc(NC(=O)C3=COCCO3)o2)cc(OC)c1OC`, the activation is reported as -0.75% (inactive).
In the case of `CCOc1ccc(N(CC(=O)NCc2ccc(OC)cc2)S(=O)(=O)c2c(C)noc2C)cc1`, the activation is reported as 0.179% (inactive).
For `O=C1NC(c2ccccc2)Oc2ccccc21` (stereo not given), the activation was -0.318% (inactive).
For `Cn1cnc2c1c(=O)n(Cc1ccccc1C#N)c(=O)n2C`, the activation was -28% (inactive).
For `CC(C(=O)N1CCOCC1)N1c2cccc3cccc(c23)S1(=O)=O` (stereo not given), the activation was 163% (active).
With `O=C(CSc1ccc(/C=N/NC(=O)c2cccc(F)c2)o1)Nc1ccccc1` the activation was 0.0126% (inactive).
In the case of `O=C(N[C@@H](Cc1ccccc1)C(=O)OCc1ccccc1)c1nc[nH]c1C(=O)NC1CCNCC1`, the activation is reported as 1.06% (inactive).
For `COc1ccc2c(c1)CCNC2Cc1ccc(OC)c(O)c1` (stereo not given), the activation was 0.872% (inactive).
With `O=C(CCCCO)c1ccc(O)c(Cl)c1` the activation was -0.731% (inactive).
With `O=C(NCCCn1ccnc1)c1cc(-c2ccccc2)on1` the activation was 35.8% (active).
For `CCOC(=O)C1CCN(C(=O)COC(=O)C2CCN(S(=O)(=O)c3ccc4c(c3)OCCO4)CC2)CC1`, the activation was 0.496% (inactive).
In the case of `COc1ccc(C#Cc2c(-c3ccc(OC)cc3)oc3ccc(-c4ccc5c(c4)OCO5)cc23)cc1`, the activation is reported as 2.6% (inactive).
For `O=C1CCCN2N=C(SCC(=O)Nc3ccc(Br)cc3)SC2=N1`, the activation was 20.5% (active).
In the case of `c1ccc(NCc2cccc3ccccc23)nc1`, the activation is reported as -34.2% (inactive).
With `Cc1ccccc1C(=O)N1CCC(C(=O)Oc2ccc(C#N)cc2)CC1` the activation was -0.988% (inactive).
For `COc1ccc(CNC(=O)C2CCN(C(=O)c3ccccc3)CC2)cc1`, the activation was -0.358% (inactive).
For `Cc1ccc(Cl)cc1NC(=O)c1ccccn1`, the activation was 1.23% (inactive).
For `O=C(NC1CC1)C(Cc1ccccc1)NS(=O)(=O)c1ccccc1F` (stereo not given), the activation was -30.3% (inactive).
With `Cc1ccc2nnn(Cc3cccc(C(C)(C)C)c3O)c2c1` the activation was -0.574% (inactive).
In the case of `O=C(NCCCN1CCOCC1)c1cc(-c2ccccc2F)no1`, the activation is reported as 10.1% (active).
In the case of `CCNS(=O)(=O)c1ccc(NC(=O)c2cncc(Br)c2)cc1`, the activation is reported as 94.2% (active).
For `N#Cc1cccc(Nc2c3c(nc4ccccc24)CCCC3)c1`, the activation was -0.204% (inactive).
In the case of `COCCNC(=S)N(CCc1c(C)[nH]c2ccc(C)cc12)Cc1cccnc1`, the activation is reported as 0.573% (inactive).
For `COc1cc(C2CC(=O)N3CN(Cc4ccccc4)CSC3=C2C#N)ccc1OCc1ccccc1` (stereo not given), the activation was 227% (active).
With `O=C1CC2(CCN(C(=O)COc3ccc(F)cc3)CC2)Oc2ccccc21` the activation was -0.0585% (inactive).
For `COc1cc(NC(=O)C2CC(c3ccccc3O)=NO2)c(OC)cc1Cl` (stereo not given), the activation was -1.02% (inactive).
In the case of `CN(C)CCNC(=O)c1[nH]nc2c1CCc1ccccc1-2`, the activation is reported as 2.68% (inactive).
With `CC1CN/C(=C\C(=O)c2ccc(Br)cc2)C(=O)N1` (stereo not given) the activation was 71.1% (active).
For `Cc1ccc(C(C)NC(=O)Cn2nc(C)c([N+](=O)[O-])c2C)cc1` (stereo not given), the activation was -0.456% (inactive).
For `Cc1cccc(NC(=S)N2CCCC(c3nc4ccccc4[nH]3)C2)c1` (stereo not given), the activation was 0.822% (inactive).
In the case of `COc1cc(CN2CCC(C(N)=O)CC2)ccc1OCc1ccccc1`, the activation is reported as 5.51% (inactive).
For `Nc1nc(NCCCN2CCOCC2)nc(Nc2ccccc2)c1[N+](=O)[O-]`, the activation was -0.302% (inactive).
In the case of `O=C(NC1CCCC1)c1cc(-c2ccccc2)on1`, the activation is reported as 25.3% (active).
For `CCN(CC)c1ccc(/C=N/NC(=O)CNC(=O)c2cccnc2)cc1`, the activation was -0.424% (inactive).
For `Oc1ccc(CN2CCN(c3ncccn3)CC2)cc1`, the activation was -0.81% (inactive).
In the case of `CCN(CC(=O)Nc1c(F)cccc1F)C(=O)c1ccc(Sc2nncn2C)c([N+](=O)[O-])c1`, the activation is reported as 0.52% (inactive).
For `O=C(NCc1ccc(Cl)cc1)C(=O)NCC1CCCN1S(=O)(=O)c1cccs1` (stereo not given), the activation was -0.199% (inactive).
In the case of `Oc1c(CN2CCN(c3ccc(F)cc3)CC2)cc(Cl)c2cccnc12`, the activation is reported as 57.7% (active).
In the case of `COc1ccc(C(=O)Nc2ccc(C(=O)NCC3CCCO3)cc2)c(OC)c1OC` (stereo not given), the activation is reported as -3.72% (inactive).
With `Nc1ccc(C(=O)NCc2ccccc2)cc1` the activation was -0.0134% (inactive).
With `CN1CCN(c2ncc3c(n2)CC(c2ccccc2F)CC3=O)CC1` (stereo not given) the activation was -0.449% (inactive).
In the case of `O=C(N/N=C/c1ccccc1O)/C(=C/c1ccccc1)CCO`, the activation is reported as 31.1% (active).
With `CC(C)N(Cc1ccccc1)C(=O)COC(=O)c1ccccc1SCC(=O)N1CCCC1` the activation was -0.658% (inactive).
In the case of `N#CC1(NC(=O)COC(=O)Cc2n[nH]c(=O)c3ccccc23)CCCCC1`, the activation is reported as 1.1% (inactive).
With `CCN1CCN(C(=O)N(Cc2ccc(Cl)cc2)S(=O)(=O)c2ccc(C)cc2)CC1` the activation was 1.75% (inactive).
With `Cc1ccc(/C=N/NC(=O)CSc2ccccn2)o1` the activation was -0.331% (inactive).
With `O=C(NCc1ccc2c(c1)OCO2)c1c(O)nc2sccn2c1=O` the activation was -0.288% (inactive).
For `COc1ccc(O)c(/C=N/N=C/c2cccc([N+](=O)[O-])c2)c1`, the activation was -2.34% (inactive).
For `O=[N+]([O-])c1ccc(O)c(/C=N/Nc2ccccc2[N+](=O)[O-])c1`, the activation was 1.42% (inactive).
With `COc1ccc(-c2cc(C(F)(F)F)nc(S(C)(=O)=O)n2)cc1OC` the activation was 18.9% (active).
With `N#CCCN(C(=O)COC(=O)C1CCN(c2ccc(C(F)(F)F)cn2)CC1)c1ccc(F)cc1` the activation was 0.186% (inactive).
For `Nc1ccc(C(=O)Nc2ccccc2N)cc1`, the activation was 23.2% (active).
In the case of `Cc1ccc(NC(=O)COc2coc(CN3CCc4ccccc4C3)cc2=O)cc1Cl`, the activation is reported as -0.873% (inactive).
For `Cc1nc(-c2ccc(F)cc2)c(CC(=O)Nc2cc(S(=O)(=O)N3CCCCC3)ccc2C)s1`, the activation was -0.206% (inactive).
For `CC(=O)NCCC(=O)Nc1cc(S(=O)(=O)N2CCOCC2)ccc1N1CCOCC1`, the activation was 158% (active).
In the case of `CC(CN1CCCCC1)OC(=O)c1ccccc1Cl` (stereo not given), the activation is reported as -0.0657% (inactive).
In the case of `Cc1ccccc1N1CCN(Cc2nc(Cc3ccccc3F)no2)CC1`, the activation is reported as 0.117% (inactive).
For `C=CCC1(C(=O)N(C)Cc2ccccc2)CCN(C(=O)OC(C)(C)C)CC1`, the activation was -0.424% (inactive).
With `O=c1[nH]snc1-c1c(Cl)cccc1Cl` the activation was -0.133% (inactive).
With `Cc1cc(C)c(C)c(S(=O)(=O)Nc2cccnc2)c1C` the activation was -0.0811% (inactive).
In the case of `CC1CN(C(=O)COC(=O)c2cccc(NS(=O)(=O)c3ccccc3)c2)CC(C)O1` (stereo not given), the activation is reported as -0.538% (inactive).
In the case of `O=C(CSc1nnc2c(n1)[nH]c1ccccc12)NC1CCCCC1`, the activation is reported as 0.503% (inactive).
In the case of `COc1ccc2c(c1)O/C(=C\c1ccccc1O)C2=O`, the activation is reported as 3.88% (inactive).
For `C/C(=N\NC(N)=S)c1cccnc1`, the activation was -0.0419% (inactive).
With `CCN(CCO)C(=S)Nc1cc(C(=O)OC)ccc1C(=O)OC` the activation was -0.0671% (inactive).
For `CCOC(=O)c1cc(C(C)C)sc1NC(=O)COC(=O)c1nccnc1N`, the activation was -0.0851% (inactive).
For `Cc1ccc(OCC(=O)NC(C)c2ccccc2)c([N+](=O)[O-])n1` (stereo not given), the activation was -1.24% (inactive).
With `COc1ccccc1OCCCCCCN1CCN(C)CC1` the activation was 0.237% (inactive).
With `Cc1nnc(N/N=C/C2CC=CCC2)[nH]c1=O` (stereo not given) the activation was -0.414% (inactive).
With `CCOc1ccc(N(CC(=O)OC)S(=O)(=O)c2c(C)noc2C)cc1` the activation was -0.196% (inactive).
